The panel holds about 79,000 compounds, 15% with a hit somewhere; the sample as a whole holds those more often. No stated cut-off is given here; in the data, active means growth inhibition above about 70%; inactive means the rest.
Legend:
[1] = NCI Yeast Anticancer Drug Screen. Data for the rad50 strain (AID 155);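 further: 0% = growth of vehicle-only cultures of the same strain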; conditions: S. cerevisiae rad50 strain growth inhibition; at 50.0 µM; active compounds read high
Outline: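 Readout: growth inhibition relative to vehicle-treated cultures. Compound exposure was carried out in a genetically defined yeast strain deficient in DNA damage repair.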

[2] = NCI Yeast Anticancer Drug Screen. Data for the mec2-1 strain (AID 157); conditions: S. cerevisiae mec2-1 strain, at 50.0 µM, active compounds read high
Outline: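 mec2-1 yeast strain, carrying an alteration in DNA damage repair or cell cycle control, was exposed to compounds; growth inhibition was measured relative to vehicle-treated controls.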

[3] = NCI Yeast Anticancer Drug Screen. Data for the sgs1 mgt1 strain (AID 161);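 further: 0% = growth of cultures given vehicle only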; conditions: S. cerevisiae sgs1 mgt1 strain, at 50.0 µM, active compounds read high
Outline: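 Yeast cells carrying a defined DNA-repair defect were exposed to test compounds. Growth inhibition was measured relative to vehicle-treated controls.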

[4] = NCI Yeast Anticancer Drug Screen. Data for the cln2 rad14 strain (AID 165);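 further: 0% = growth equal to vehicle treated cultures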; conditions: S. cerevisiae cln2 rad14 strain, at 50.0 µM, active compounds read high
Outline: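 Yeast carrying cln2 and rad14 alterations (cell cycle control and DNA damage repair) were exposed to compounds. Growth inhibition was measured against vehicle-treated controls.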

[5] = NCI Yeast Anticancer Drug Screen. Data for the bub3 strain (AID 167); conditions: S. cerevisiae bub3 mutant strain, at 50.0 µM, active compounds read high
Outline: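 Readout: yeast growth inhibition, expressed relative to vehicle-only wells. The test organism is a mutant strain from a panel with lesions in DNA repair or checkpoint genes.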

[6] = NCI Yeast Anticancer Drug Screen. Data for the mlh1 rad18 strain (AID 175); conditions: S. cerevisiae mlh1 rad18 strain growth inhibition; at 50.0 µM; active compounds read high
Outline: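 Growth inhibition of the yeast strain was measured after compound exposure and expressed relative to vehicle-treated controls. The strain carries defined defects in DNA damage repair.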

Measured: growth inhibition

[N-]=[N+]=[N-]
inactive: [1] 6.75% | [2] 5.75% | [3] 15% | [4] -3.05% | [5] 18% | [6] -13.7%

NC(=O)C(N)C(F)c1ccccc1 (stereo not given)
inactive: [1] -11.4% | [2] 2.85% | [3] -16.4% | [4] -13.6% | [5] -11.7% | [6] 16.8%

COc1ccc(CCN)cc1OC
inactive: [1] 37.5% | [2] 9.9% | [3] 23% | [4] -82% | [5] -5.05% | [6] -24.2%

O=C(O)CC(=O)O.[NH-]C1CCCCC1[NH-].[Pt+2] (stereo not given)
inactive: [1] 23.7% | [2] 4.35% | [3] 21.4% | [4] 30.4% | [5] 21.4% | [6] 13.8%

N#CC1(c2ccccc2)CCN(C2(c3ccccc3)CCCCC2)CC1
inactive: [1] -23.4% | [2] -30.2% | [3] -5.7% | [4] 4.25% | [5] -3.55% | [6] -30.1%

COc1ccccc1CN1CCN(Cc2ccccc2OC)C1c1ccc(N(CCCl)CCCl)cc1
inactive: [1] -9.8% | [2] -9.05% | [3] -14.7% | [4] -32.5% | [5] -1.9% | [6] -4.1%

C1=CC2C=CC(C=C1)[PH+]2c1ccccc1.C1=CC2C=CC(C=C1)[PH+]2c1ccccc1.[C-]#[O+].[C-]#[O+].[C-]#[O+].[Fe] (stereo not given)
inactive: [1] -20.1% | [2] 4.4% | [3] -6.6% | [4] 26.1% | [5] 10.6% | [6] -4.85%

Cc1cc(CCl)c(O)c(CCl)c1
inactive: [1] -22.1% | [2] 0.5% | [3] -4.7% | [4] -49.7% | [5] -18.9% | [6] 22.5%

C[N+](C)(Cc1ccc([N+](=O)[O-])cc1)c1ccc(N(CCCl)CCCl)cc1
inactive: [1] -4% | [2] -24.3% | [3] -33% | [4] -15.4% | [5] -21.8% | [6] 10.8%

C=C(C)C1(CCC)C(=O)NC(=S)NC1=O
inactive: [1] 23.4% | [2] 19.7% | [3] 17.6% | [4] 25.6% | [5] 4.35% | [6] 22.4%

CC(C)/C=C/C1(C(C)C)C(=O)NC(=O)NC1=O
inactive: [1] 19.5% | [2] 9.5% | [3] -4.85% | [4] 14.1% | [5] 3.9% | [6] 3.1%

CCOC(=O)C1C(=O)NC2CCC(=O)CC21c1ccc2c(c1)OCO2 (stereo not given)
inactive: [1] 10.7% | [2] -9.5% | [3] -1.8% | [4] -3.55% | [5] 23.9% | [6] 11.2%

CN(C)C(=O)Sc1c(S(=O)(=O)F)ccc(Cl)c1Cl
inactive: [1] 22.4% | [2] 14.8% | [3] 10.3% | [4] 20.9% | [5] 6.15% | [6] 8.6%

Nc1nnnn1CCO
inactive: [1] -4.7% | [2] -13% | [3] -17% | [4] 6.4% | [5] -13.1% | [6] -13.1%

COC(=O)COC1CC[CH-]CC1.[Cl-].[Cl-].[Cl-].[Cl-].[Cl-].[Sb+5].c1ccncc1
inactive: [1] 20.8% | [2] 7.8% | [3] 18.7% | [4] 17.6% | [5] 4.75% | [6] 12.8%

CC([NH-])C[NH-].CC([NH-])C[NH-].[Cl-].[Cl-].[Co+3].[O-][Cl+3]([O-])([O-])O (stereo not given)
inactive: [1] 37.5% | [2] 12.6% | [3] 40.5% | [4] 25.6% | [5] 16.9% | [6] 1.6%

COP(=O)(Oc1ccccc1)Oc1ccccc1
inactive: [1] 17.6% | [2] -17.5% | [3] 23.9% | [4] 13.1% | [5] 25.9% | [6] 18.5%

COc1cccc(/C=N/[N-]C(=O)c2ccncc2)c1[O-].[Mn+2].[OH3+]
inactive: [1] 9.15% | [2] 12.5% | [3] 7.35% | [4] 9.95% | [5] 4.7% | [6] 20.6%

CS(=O)(=O)NC(=O)CBr
inactive: [1] -26.1% | [2] -23.6% | [3] -12.8% | [4] 14.6% | [5] -29.4% | [6] -21.1%

CC(C)C1(Cc2ccccc2)C(=O)NC(=S)NC1=O
inactive: [1] -2.05% | [2] -0.8% | [3] 9.3% | [4] -2.85% | [5] -14.2% | [6] -2.7%
